Source: ChEMBL document CHEMBL1157539, “Thousands of chemical starting points for antimalarial lead identification” (Nature, 2010)

Assays:
Format in all cases: functional
[1] = tested on: Plasmodium falciparum; assay: GSK_TCMDC: Inhibition of Plasmodium falciparum 3D7 in whole red blood cells, using parasite LDH activity as an index of growth. Test compounds present at 2uM
[2] = tested on: Plasmodium falciparum; assay: GSK_TCMDC: Inhibition of Plasmodium falciparum Dd2 in whole red blood cells, using parasite LDH activity as an index of growth. Test compounds present at 2uM
[3] = tested on: HepG2; assay: GSK_TCMDC: Percent inhibition of human HepG2 cell line. Test compounds present at 10uM.

SMILES | Inhibition [1] [%] | Inhibition [2] [%] | Inhibition [3] [%]
Cc1noc(C)c1-c1ccc(C(=C2CCCCCCC2)c2ccc(O)cc2)cc1 | 83 | 48 | 0
CN1CCC(NC(=O)c2cc(Oc3ccc4c(c3)CCN4C(=O)Nc3cccc(C(F)(F)F)c3)ccn2)CC1.O=C(O)C(F)(F)F | 92 | 17 | 16
CCOc1cc2c(cc1S(=O)(=O)c1ccc(COc3ccc(C(F)(F)F)cc3)cc1)CCN(C)CC2.Cl | 87 | 14 | 27
O=C(CCNc1ccnc(NCCc2ccc(F)cc2)n1)Nc1ccccc1.O=C(O)C(F)(F)F | 95 | 10 | 9
COc1ccc(NC(=O)Nc2cc(C)nc3cccnc23)cc1Cn1ccnc1 | 100 | 41 | 12
O=C(NCCN1CCN(S(=O)(=O)c2ccc(OC3CCNCC3)c(Br)c2)CC1)c1ccc(Cl)c(Cl)c1.O=C(O)C(F)(F)F | 89 | 0 | 1
O=C(O)C(F)(F)F.OC1(Cc2ccccc2)CCN(Cc2cccc(-c3c[nH]c4nc(NC5CCCC5)ncc34)c2)CC1 | 96 | 35 | 45
Fc1ccc(-c2cc(NCCCn3ccnc3)nc(-c3cccnc3)n2)cc1 | 99 | 70 | 11
CN(C)CCCOc1cccc(NC(=O)Nc2ccc(-c3ccccc3)cc2)c1.O=C(O)C(F)(F)F | 91 | 14 | 9
CC(C)Oc1cc2c(cc1NS(=O)(=O)c1ccc(-c3ccc(Cl)cc3)cc1)CCN(C)CC2.Cl | 99 | 65 | 100
N#Cc1ccc(N/C(=N\c2cccc(Cl)c2Cl)NC2Cc3ccccc3C2)c(O)c1 | 94 | 77 | 15
Cc1cc(N[C@@H](Cc2ccccc2)C(=O)Nc2ccccc2)nc(NCCc2ccc(F)cc2)n1.O=C(O)C(F)(F)F | 96 | 81 | 26
O=C(Nc1ccccc1C(F)(F)F)Nc1nn(Cc2c(F)cccc2Cl)cc1Br | 100 | 86 | 0
CC(=O)Nc1nc(C(=O)Nc2ccc(-c3cccc(-c4nc5cc(C(F)(F)F)ccc5[nH]4)c3)cc2)cs1 | 100 | 97 | 79
N=C1NC(=N)N(OCCCCCCON2C(=N)NC(=N)NC2C=Cc2ccccc2)C(C=Cc2ccccc2)N1 (stereo unspecified) | 97 | 94 | 17
O=C(Nc1ccc(C(F)(F)F)cc1)N[C@H]1CCN(CCCCCNC(=O)C2CC2c2ccc(Cl)c(Cl)c2)C1 (stereo partly specified) | 96 | 0 | 41
Cc1cccc2nc(-c3ccc(-c4ccc(CN5CCN(CCN6CCOCC6)CC5)cc4)cc3)[nH]c12.O=C(O)C(F)(F)F | 98 | 74 | 49
CCN(CCO)Cc1ccc(-c2ccc(NS(=O)(=O)c3cccc4cccnc34)cc2)cc1.O=C(O)C(F)(F)F | 92 | 16 | 25
CS(=O)(=O)Cc1ccc(Nc2nccc(N3CCCc4cc(NC(=O)Nc5cccc(C(F)(F)F)c5)ccc43)n2)cc1 | 100 | 99 | 46
CCCC[C@H](NC(=O)O[C@H](COc1ccc(OCc2ccccc2)cc1)C(C)(C)C)C(=O)C(=O)Nc1cc[nH]n1 | 88 | 71 | 21
CNC(=O)C(NC(=O)c1ccccc1C(=O)OC)c1ccccc1 (stereo unspecified) | 96 | 2 | 4
Cc1ccc(Cn2c(N3CCC(C(=O)NCc4ccccn4)CC3)nc3ccccc32)cc1 | 100 | 99 | 0
CCOC(=O)c1nc(-c2ccc(-c3ccccc3)cc2)[nH]c1N.Cl | 98 | 2 | 0
CCc1c(CCNCC/C=C/CCNCCc2ccc(OC)c(OC)c2CC)ccc(OC)c1OC.Cl | 100 | 7 | 41
COc1ccc(-c2cnc3ccc(NCc4ccc(S(N)(=O)=O)cc4)nn23)cc1 | 96 | 99 | 19
Cc1ccc(-n2ncc(C(=O)Nc3cc(Cl)cc(Cl)c3)c2C2CCNCC2)cc1C.Cl | 100 | 77 | 65
N#Cc1cccc(NC(=O)c2cccc(S(=O)(=O)NC3CCN(CC4CCCCC4)C3)c2)c1.O=C(O)C(F)(F)F (stereo unspecified) | 100 | 27 | 29
